Assay outcomes from PubChem.
Mito fusion yeast = inhibitors of mitochondrial division or activators of mitochondrial fusion. S. cerevisiae fusion-defective mutant growth rescue, CellTiterGlo 48 h. 0.23% of 320,000 active. Potency, µM (top dose mostly 46.1 µM), usual class: activators. AID 485298; also: nearly all actives have a fitted effect of over 45% in size
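S. cerevisiae fusion-defective temperature-sensitive mutants (e.g. fzo1-1, mgm1-5) grown 48 h at 37C in YPEG (ethanol/glycerol non-fermentable) medium with 23 nl compound per well; growth rescue read as CellTiterGlo luminescence.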
VP16 counter = inhibits Gal4-VP16 luciferase reporter, ROR gamma counter-screen | Drosophila S2 Gal4-VP16 UAS-luciferase, luminescence, 20 h | Potency, µM (titrated, usually from 53.6 µM), usual class: inhibitors | 3.5% of 310,000 active;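 also: Gal4-VP16 expression switched on by copper sulfate through the metallothionein promoter; nearly all actives have a fitted effect of over 50% in size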
a7 integrin act = integrin-mediated muscular dystrophy alleviation activation; Potency, µM (titrated, usually from 38.3 µM), hits mostly activators; alpha7betagal myoblasts, beta-gal FDG fluorescence, 48 h; AID 624291; 0.064% of 350,000 active; also: nearly all actives have a fitted effect of over 60% in size
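Alpha7betagal+/- myoblasts (passage 13) were plated 16-24 hr, then exposed to compounds (1:260 dilution of DMSO stock) for 48 hours at 37C. After MPER lysis, β-galactosidase reporter activity was read as FDG fluorescence (ex 480/em 540) after 30 minutes.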
Chronic BCR inh = blocks chronic active B-cell receptor signaling; Potency, µM (titrated, usually from 46.1 µM), most hits filed as inhibitors; ABC-DLBCL IkBa-CBG/CBR reporter, luminescence ratio, 4 h; 0.05% of 340,000 active; AID 493014; active = well fitted inhibition curve with a large enough effect in the signal ratio, with a control signal flat, not every such curve was filed as active; inconclusive = small, poorly fitted or top-dose-only effect, or effect the other way, or a change in a side signal; the % refers to the signal ratio
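Concentration-response series (up to 46 uM) were applied to TMD8 dual-reporter cells for 4 h at 37C with doxycycline. Green/red ratio, after filter-overlap correction, defined %Activity; red signal alone was normalised to basal cells and zero luminescence.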
RORgamma inh = ROR gamma (mouse) transcription inhibition; P51450; Drosophila S2 Gal4-RORgamma UAS-luciferase reporter, 20 h; Potency, µM (series often up to 53.6 µM), actives largely listed as inhibitors; 5.4% of 310,000 active; AID 2551; also: nearly all actives have a fitted effect of over 60% in size
Target sequence (P51450 whole entry, looked up, the tested form may be a part): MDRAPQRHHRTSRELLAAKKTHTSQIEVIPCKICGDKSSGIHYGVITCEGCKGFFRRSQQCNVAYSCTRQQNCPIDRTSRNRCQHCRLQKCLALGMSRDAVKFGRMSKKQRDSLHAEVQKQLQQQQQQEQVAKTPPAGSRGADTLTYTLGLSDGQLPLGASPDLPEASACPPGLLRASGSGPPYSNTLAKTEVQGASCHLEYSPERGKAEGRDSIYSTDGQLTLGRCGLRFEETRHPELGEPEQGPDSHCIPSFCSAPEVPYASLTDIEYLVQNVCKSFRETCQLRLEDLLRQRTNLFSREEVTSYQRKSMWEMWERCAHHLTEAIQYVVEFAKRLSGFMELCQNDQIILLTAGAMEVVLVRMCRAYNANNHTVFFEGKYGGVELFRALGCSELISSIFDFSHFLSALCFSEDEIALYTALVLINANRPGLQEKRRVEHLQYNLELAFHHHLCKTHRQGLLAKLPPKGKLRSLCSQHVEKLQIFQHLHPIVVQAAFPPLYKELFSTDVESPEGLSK
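Stably transfected Drosophila Schneider cells are the test system, with ROR gamma fused to Gal4 and luciferase under UAS control; luminescence is read after 20 hr of 700 uM copper sulfate induction at ambient temperature.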
uPA generation = inhibitors of cell surface uPA generation. cell surface uPA generation assay, qHTS. Potency, µM (top dose mostly 38.3 µM), most hits filed as inhibitors. 0.31% of 330,000 active. AID 540303; active = well fitted inhibition curve with a large enough effect; inconclusive = small, poorly fitted or top-dose-only effect; inactive = no such curve, though single readings can be large or run the other way; tested in mouse RAW 264.7 cells; also: nearly all actives have a fitted effect of over 55% in size
Each line names hits and unclear results; the compound was inactive in the other large screens; ! = not active in a repeat. Hits are enriched below; roughly 5.5% of the tested compounds scored in any of these assays. Unless noted, calls follow the shape of the dose curve; as a rule, active = well fitted curve in the direction sought with a large enough effect; inconclusive = small, poorly fitted or top-dose-only effect, or another doubt; inactive = no such curve, though single readings can be large; an effect the other way counts as inactive or inconclusive.

O=S(=O)(Nc1cccc2cccnc12)c1ccc2ccccc2c1	VP16 counter 0.63µM, RORgamma inh 5.6µM (no result: Mito fusion yeast, a7 integrin act, Chronic BCR inh, uPA generation)
Fc1cccc(NC(=S)NNc2c3ccccc3nc3ccccc23)c1	Chronic BCR inh inconclusive
C/C=C/c1ccc(OC(C)[C@@H](O)c2ccc(O)c(OC)c2)c(OC)c1 (stereo partly specified)	none (no result: Mito fusion yeast, a7 integrin act, Chronic BCR inh, uPA generation)
CCc1ccc(/C=N/NC(=O)c2cc(-c3ccncc3)nc3ccccc23)s1	VP16 counter 5.6µM, Chronic BCR inh inconclusive, RORgamma inh 2µM
CCOc1ccc(NC(=O)CN2C(=O)NC(CCSC)C2=O)cc1 (stereo unspecified)	a7 integrin act 10µM
CN(C)S(=O)(=O)N1CCC(Oc2ccc(C(=O)N3CCCCCCC3)cc2)CC1	VP16 counter inconclusive, RORgamma inh inconclusive
Fc1cccc(/C=N/Nc2nncc3ccccc23)c1	VP16 counter 10µM, Chronic BCR inh inconclusive, RORgamma inh 1.3µM, uPA generation inconclusive
Cc1ccc(S(=O)(=O)Cc2nc(-c3ccc(C(=O)NCc4ccccc4)cc3)oc2C)cc1	none (no result: Mito fusion yeast, VP16 counter, a7 integrin act, RORgamma inh, uPA generation)
CCCCn1nnc(NC(=S)NC(=O)c2cccs2)n1	VP16 counter 1µM, Chronic BCR inh inconclusive, RORgamma inh 1.1µM
CC(C)C[C@H](NC(=O)c1[nH]cnc1C(=O)N[C@@H](Cc1ccccc1)C(=O)OC(C)(C)C)C(=O)OC(C)(C)C	VP16 counter 11µM, RORgamma inh 3.2µM, uPA generation inconclusive
Oc1ccc(N=Nc2ccc3c(c2)OCCO3)c(O)c1	VP16 counter 10µM, Chronic BCR inh inconclusive, RORgamma inh 8.91µM, uPA generation inconclusive
CC(=O)OCC(=O)[C@@]1(O)CCC2C3C[C@H](C)C4=CC(=O)C=CC4(C)C3C(O)CC21C (stereo partly specified)	none (no result: Mito fusion yeast, a7 integrin act, Chronic BCR inh, uPA generation)
CC1=CC(C)(C)n2c(O)c(N=NC(N)=S)c3c(C)c(C)cc1c32	Chronic BCR inh inconclusive
COc1cccc(C(CNC(=O)C2CCN(C(=O)Nc3ccccc3)CC2)N(C)C)c1 (stereo unspecified)	none (no result: VP16 counter, RORgamma inh)
COc1ccc(-c2cn(-c3ccc(OC)cc3)c3[n+]2-c2ccccc2CC3)cc1	VP16 counter 4.47µM, Chronic BCR inh inconclusive, RORgamma inh inconclusive
COC(=O)C1C/C(=N/NS(=O)(=O)c2ccc(C)cc2)CS1 (stereo unspecified)	none
CCC(C)C1NC(=O)C(Cc2ccc(O)cc2)NC(=O)C(N)CSSCC(C(=O)N2CCCC2C(=O)NC(CC(C)C)C(=O)NCC(N)=O)NC(=O)C(CC(N)=O)NC(=O)C(CCC(N)=O)NC1=O (stereo unspecified)	none (no result: Mito fusion yeast, a7 integrin act, Chronic BCR inh, uPA generation)
COc1cc(/C=N/NC(=O)c2cccc([N+](=O)[O-])c2)ccc1OCc1ccccc1	VP16 counter inconclusive, RORgamma inh 3.16µM (no result: uPA generation)
COCCN1CCN(C(=O)C2CCC(=O)N(CCc3ccccc3)C2)CC1 (stereo unspecified)	none
O=C(CCN1C(=O)/C(=C\c2ccccc2)SC1=S)NNC(=O)c1ccncc1	none
OCc1ccc(-c2nn(Cc3ccccc3)c3ccccc23)o1	Mito fusion yeast 21µM!, Chronic BCR inh inconclusive (no result: VP16 counter, a7 integrin act, RORgamma inh)
S=C(NCc1ccccn1)Nc1ccccc1Cl	VP16 counter inconclusive, RORgamma inh 10µM
Clc1cccc(C(c2ccc3nc[nH]c3c2)n2ccnc2)c1 (stereo unspecified)	none (no result: Mito fusion yeast, a7 integrin act, Chronic BCR inh, uPA generation)
O=C(CSc1nnc(C2COc3ccccc3O2)o1)Nc1nccs1 (stereo unspecified)	VP16 counter 22.4µM, Chronic BCR inh inconclusive, RORgamma inh inconclusive
Cc1cnc(NC(=O)c2ccc(OCC3CCCO3)cc2)s1 (stereo unspecified)	VP16 counter inconclusive, Chronic BCR inh inconclusive, RORgamma inh 7.9µM
CCOC(=O)c1ccc(OCC2c3cc(OC)c(OC)cc3CCN2C(=O)Cc2ccc(OC)c(OC)c2)cc1 (stereo unspecified)	none (no result: Mito fusion yeast, VP16 counter, a7 integrin act, RORgamma inh, uPA generation)
O=[N+]([O-])c1ccc(/C=N/Nc2nc(-c3ccccc3)c3cc(Br)ccc3n2)o1	none
Cc1cc(C)c(S(=O)(=O)Nc2cccc(-c3cn4ccccc4n3)c2)c(C)c1	none (no result: VP16 counter, a7 integrin act, RORgamma inh, uPA generation)
COc1cc(C(=O)NC2CC(=O)N(c3cccc(F)c3)C2)cc(OC)c1OC (stereo unspecified)	none (no result: Mito fusion yeast, VP16 counter, a7 integrin act, RORgamma inh, uPA generation)
COC(=O)c1c(NC(=O)C2C3C=CC(CC3)C2C(=O)O)sc(C)c1C (stereo unspecified)	none
O=C(NC(=S)NC1CCCCC1)c1ccccc1	VP16 counter 7.1µM, RORgamma inh 5µM
OC(Cn1cncn1)(c1ccc(F)cc1)c1ccc(Cl)cc1 (stereo unspecified)	Mito fusion yeast 7.1µM
CC1CCc2nc(NC(=O)c3ccc(S(=O)(=O)N4CCCc5ccccc54)cc3)sc2C1 (stereo unspecified)	RORgamma inh 6.31µM
O=C(Nc1nc(-c2ccccc2)cs1)c1ccco1	Chronic BCR inh inconclusive
CC(C1CC1)N(Cc1ccccc1)C(=S)Nc1ccccc1Cl (stereo unspecified)	VP16 counter inconclusive, RORgamma inh 10µM
Cn1nnc(NC(=S)NC(=O)c2cccc3ccccc23)n1	VP16 counter 3.5µM, RORgamma inh 1.1µM
CC1=CC(C)(C)NC(=S)N1c1cccc(C)c1	VP16 counter 11µM, RORgamma inh 4.5µM
O=C(NC(=S)Nc1ccc(CN2CCOCC2)cc1)c1cc2ccccc2o1	none
COc1ccc(CC(=O)NC(=S)Nc2ccc(S(N)(=O)=O)cc2)cc1	VP16 counter inconclusive
COc1ccccc1C(=O)CC(=O)C(=O)Nc1cccc([N+](=O)[O-])c1C	VP16 counter 12.6µM, RORgamma inh 7.08µM, uPA generation inconclusive
COc1cc2ncnc(NCc3ccccc3)c2cc1OC	a7 integrin act inconclusive
COC(=O)c1c(C)oc2ccc(N(C(=O)c3ccncc3)S(=O)(=O)c3ccc(C)cc3C)cc12	VP16 counter 4.47µM, Chronic BCR inh inconclusive, RORgamma inh inconclusive
COc1ccc(C(=O)/C=C/Nc2ccc(S(=O)(=O)Nc3cccc(C(C)=O)c3)cc2)cc1	VP16 counter 5.6µM, Chronic BCR inh inconclusive
CCN1C(=O)c2ccc(C(=O)NCc3ccco3)cc2C1=O	Chronic BCR inh inconclusive
NC(=S)N/N=C/c1ccc(-c2ccccc2)o1	VP16 counter 5µM, Chronic BCR inh inconclusive, RORgamma inh 1.4µM
COC(=O)C/C=C/[C@@H](C)[C@H](O)c1ccccc1Br	none (no result: Mito fusion yeast, a7 integrin act, Chronic BCR inh, uPA generation)
Cc1ccccc1NC(=O)c1cc2ccccn2n1	VP16 counter inconclusive, Chronic BCR inh inconclusive, uPA generation inconclusive
CCCCNC(=O)c1cc(-c2cccnc2)nc2ccc(S(=O)(=O)NCCCC)cc12	none (no result: Mito fusion yeast, VP16 counter, a7 integrin act, RORgamma inh, uPA generation)
O=C1N/C(=N/c2ccccn2)SC1Cc1ccccc1 (stereo unspecified)	VP16 counter 2.51µM, Chronic BCR inh inconclusive, RORgamma inh 0.891µM
COc1ccc(NC(=O)c2nc[nH]c2C(=O)N[C@@H](CC(C)C)C(=O)OC(C)(C)C)cc1	VP16 counter 15.8µM, Chronic BCR inh inconclusive, RORgamma inh 5.62µM
